The source made the active and inactive calls. Unless noted, the rule behind the calls is not given here.
Columns and labels:
[1] = system: XIP peptide (Xip251-270) binding; assay: XIP fragment 251-270 binding compounds – biochemical, small-molecule microarray, fluorescence 635/667 nm, 0.1 µg/mL protein, primary screen (AID 1182); details: fluorescent protein binding, 635 nm, higher = more signal, called active from +8 up or from −8 down
[2] = system: XIP peptide (Xip251-270); assay: compounds binding XIP fragment 251-270 – biochemical, small-molecule microarray, fluorescence 635/667 nm, 0.5 µg/mL protein, primary screen (AID 1183); details: fluorescence 635 nm, higher = more signal
[3] = blood-stage malaria parasite viability loss – strain 3D7, DAPI fluorescence, 100 nL, primary screen (AID 1184);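 note: parasites grown inside human red blood cells in medium with human serum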; details: P. falciparum 3D7 growth, 3 d, higher = more signal
[4] = biological target: Homeobox protein Hox-A13 (Mus musculus) (UniProt Q62424); assay: disruptors of Hoxa13 oligonucleotide interaction – biochemical, fluorescence polarization, labeled oligonucleotide, primary screen (AID 1185); details: Hoxa13:DNA binding, 15 min, higher = more signal, called active from +8 up or from −8 down
[5] = blockers of DNA damage checkpoint Chk1 activation – imaging, HeLa, hydroxyurea, phospho-Chk1 antibody, percent positive cells, primary screen (AID 1186); details: hydroxyurea-induced phospho-Chk1 immunofluorescence imaging, higher = more signal
[6] = blockers of DNA damage checkpoint Chk1 activation – imaging, HeLa, hydroxyurea, phospho-Chk1 nuclear intensity, primary screen (AID 1187); details: hydroxyurea-induced phospho-Chk1 immunofluorescence imaging, higher = more signal

Chain of Homeobox protein Hox-A13 (Mus musculus) (Q62424 whole entry, looked up): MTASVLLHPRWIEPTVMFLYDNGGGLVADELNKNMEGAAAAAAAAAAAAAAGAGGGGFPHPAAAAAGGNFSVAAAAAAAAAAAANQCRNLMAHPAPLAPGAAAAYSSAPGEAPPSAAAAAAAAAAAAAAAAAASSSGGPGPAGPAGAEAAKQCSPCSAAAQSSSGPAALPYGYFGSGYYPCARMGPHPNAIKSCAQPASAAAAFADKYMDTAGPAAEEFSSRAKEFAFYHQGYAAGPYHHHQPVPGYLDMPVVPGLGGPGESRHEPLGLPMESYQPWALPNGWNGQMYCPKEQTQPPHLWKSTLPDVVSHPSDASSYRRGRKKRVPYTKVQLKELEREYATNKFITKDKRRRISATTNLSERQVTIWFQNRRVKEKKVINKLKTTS

SMILES | composite z-score [1] | composite z-score [2] | z-score [3] | z-score [4] | z-score [5] | z-score [6]
C[C@@H]1ON(c2ccc(I)cc2)[C@H](c2ccc(OC(=O)OC(C)(C)C)cc2)[C@H]1C(=O)N1C(=O)OC[C@H]1Cc1ccccc1 | 0.589 (inactive) | 0.515 | -2.13 | -0.866 (inactive) | -1.08 (inactive) | -0.859 (inactive)
O=C1NC(=O)C2C1C=CC(C(O)c1ccccn1)N2Nc1ccc(Cl)cc1Cl (stereo not given) | 0.628 (inactive) | 0.326 | 0.358 | -4.45 (inactive) | -0.133 (inactive) | -0.18 (inactive)
COc1ccc(C(=O)Nc2cccc(CN3C(=O)[C@@]4(O[C@@H](CC(=O)N(CCO)Cc5ccccc5)[C@H]([Si](C)(C)c5ccc(OC)cc5)[C@H]4C)c4ccccc43)c2)cc1 | 1.31 (inactive) | 0.442 | -2.54 | -0.674 (inactive) | -1.43 (inactive) | -0.643 (inactive)
COCCOC(=O)N1C(=O)[C@@]2(c3cc(C#CCNC(N)=O)ccc31)[C@H](c1ccc(O)cc1)N1[C@H](c3ccccc3)[C@H](c3ccccc3)OC(=O)[C@H]1[C@@H]2C(N)=O | -0.256 (inactive) | 0.124 | 0.228 | -0.531 (inactive) | -0.0933 (inactive) | -0.0072 (inactive)
CC1(C)C(=O)C(c2ccccc2)=C2CN3C(=O)N(CCc4ccccc4)C(=O)C3(Cc3ccc(F)cc3)C=C21 (stereo not given) | 0.2 (inactive) | 0.328 | -1.81 | -1.99 (inactive) | 0.478 (inactive) | -0.173 (inactive)
O=C1C2C=CC(C(O)C=Cc3ccc([N+](=O)[O-])cc3)N(Nc3ccccc3)C2C(=O)N1c1ccccc1 (stereo not given) | -0.375 (inactive) | 0.596 | -0.054 | -4.58 (inactive) | -0.744 (inactive) | -0.913 (inactive)
CCOC(=O)C=Cc1cc(F)ccc1O | 0.198 (inactive) | 0.487 | -1.65 | -0.42 (inactive) | 0.631 (inactive) | -1.13 (inactive)
Cc1ccc(S[C@]2(C(=O)NC(C)C)CC(=O)N(Cc3ccccc3Cl)[C@@H]2c2ccc(CO)cc2)cc1 | 0.73 (inactive) | -0.11 | -1.49 | -3.73 (inactive) | -0.0383 (inactive) | -0.0912 (inactive)
CC(=O)N1CC(C(O)C2C=CC3C(=O)NC(=O)C3N2Nc2ccc(Cl)cc2Cl)c2ccccc21 (stereo not given) | 0.111 (inactive) | 0.0205 | -0.252 | -4.92 (inactive) | 0.358 (inactive) | 0.492 (inactive)
Cc1ccc(S[C@]2(C(=O)NCc3ccccc3)CC(=O)N(Cc3cc(C(F)(F)F)cc(C(F)(F)F)c3)[C@@H]2c2ccc(CO)cc2I)cc1 | 1.16 (inactive) | -0.474 | -0.261 | -1.82 (inactive) | 0.0563 (inactive) | 0.249 (inactive)
COCCOC(=O)N1C(=O)[C@@]2(c3cc(C#CC4=CCCCC4)ccc31)[C@H](C(=O)N1CCCCCCC1)[C@H]1C(=O)O[C@H](c3ccccc3)[C@H](c3ccccc3)N1[C@@H]2c1ccc(OCCO)cc1 | -0.404 (inactive) | 0.56 | -2.01 | -15.8 (active) | 0.0039 (inactive) | -0.192 (inactive)
CCCCC(=C=CC[C@H](O)c1ccc(OCCO)cc1)C[C@H](O)COCc1ccccc1 | 0.9 (inactive) | 0.1 | -1.44 | -4.21 (inactive) | -0.122 (inactive) | -0.0784 (inactive)
CN(C)CCCCNC(=O)[C@H]1C[C@H]2C(=O)N[C@@H](CCCC[N+](C)(C)C)C(=O)N2[C@H]1c1ccc(O)cc1 | -0.0941 (inactive) | 0.674 | -0.449 | -3.64 (inactive) | -1.31 (inactive) | -0.989 (inactive)
CC(C)CNC(=O)[C@@]1(C)c2ccccc2C(=O)N(Cc2cc(C(F)(F)F)cc(C(F)(F)F)c2)[C@H]1c1ccc(CO)cc1 | -0.337 (inactive) | 0.145 | -0.607 | -2.63 (inactive) | 0.0613 (inactive) | 0.447 (inactive)
COCCOC(=O)N1C(=O)[C@@]2(c3cc(C#CCC(C(=O)OC)C(=O)OC)ccc31)[C@H](c1ccc(OCCO)cc1)N1[C@H](c3ccccc3)[C@H](c3ccccc3)OC(=O)[C@H]1[C@@H]2C(=O)Nc1nc2ccccc2s1 | 0.0047 (inactive) | 0.59 | -0.512 | 2.1 (inactive) | -0.365 (inactive) | -0.632 (inactive)

Source: PubChem BioAssay
